The nature of assay [1]: E. coli DRC41 culture turbidity changes, primary screen, E. coli filamentation inducer project, strain DRC41, OD650, 48 h (AID 1152).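 Note: E. coli MC1000 strain DRC41 lacking acrAB efflux pump and sulA.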 Particulars: E. coli DRC41 (acrAB sulA), higher = more signal, called active from +8 up or from −8 down.
The nature of assay [2]: small-molecule binders of probe aLefty1, primary screen, biochemical, small-molecule microarray, 635/667 nm fluorescence (AID 1153).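 Note: score merges spot fluorescence with signal-to-noise ratio from the scanned slide images.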 To be noted: higher = more signal.
The nature of assay [3]: PSAC antagonists in infected red cells, primary screen, cell-based, P. falciparum Indochina, OD700, 1 h (AID 1154). To be noted: P. falciparum Indochina infected RBC osmotic lysis, higher = more signal, called active from +8 up or from −8 down.
Assay [4] can be described thus: PSAC antagonists in infected red cells, primary screen, cell-based, P. falciparum Indochina, OD700, 2 h (AID 1155).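 Note: lysis reports solute entry through the parasite surface anion channel PSAC; channel blockers reduce lysis of infected cells.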 Particulars: P. falciparum Indochina infected erythrocytes, osmotic lysis OD700; higher = more signal, called active from +8 up or from −8 down.
The nature of assay [5]: osmotic lysis modulators in infected erythrocytes, primary screen, PSAC antagonist project, cell-based, P. falciparum Indochina, OD700, 3 h (AID 1156). To be noted: higher = more signal, called active from +8 up or from −8 down.
Assay [6] in a line: PSAC antagonists in infected red cells, primary screen, cell-based, P. falciparum Indochina, OD700, 18 h (AID 1157). To be noted: P. falciparum Indochina infected erythrocytes, osmotic lysis OD700, 18 h; higher = more signal, called active from +8 up or from −8 down.
Assay [7] in a line: modulators of S6 phosphorylation in cells, primary screen, cell-based, A549, cytoblot, luminescence, serum-stimulated (AID 1158).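 Note: serum-stimulated A549 lung adenocarcinoma cells; signal is phosphorylated S6 detected by cytoblot immunostaining with HRP secondary.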 Particulars: A549 phospho-S6 cytoblot, 5 h, higher = more signal.
In assay [8] the target is NADPH oxidase 2 (Homo sapiens) (UniProt P04839). The assay is described as follows: NOX2-dependent H2O2 signal modulators, primary screen, NOX inhibitor project, cell-based, HEK293-NOX2, PMA-stimulated, Amplex Red fluorescence (AID 1159). Note: test concentration not given here. To be noted: 45 min, higher = more signal, called active from +8 up or from −8 down.
Sequence of NADPH oxidase 2 (Homo sapiens) (P04839 whole entry, looked up): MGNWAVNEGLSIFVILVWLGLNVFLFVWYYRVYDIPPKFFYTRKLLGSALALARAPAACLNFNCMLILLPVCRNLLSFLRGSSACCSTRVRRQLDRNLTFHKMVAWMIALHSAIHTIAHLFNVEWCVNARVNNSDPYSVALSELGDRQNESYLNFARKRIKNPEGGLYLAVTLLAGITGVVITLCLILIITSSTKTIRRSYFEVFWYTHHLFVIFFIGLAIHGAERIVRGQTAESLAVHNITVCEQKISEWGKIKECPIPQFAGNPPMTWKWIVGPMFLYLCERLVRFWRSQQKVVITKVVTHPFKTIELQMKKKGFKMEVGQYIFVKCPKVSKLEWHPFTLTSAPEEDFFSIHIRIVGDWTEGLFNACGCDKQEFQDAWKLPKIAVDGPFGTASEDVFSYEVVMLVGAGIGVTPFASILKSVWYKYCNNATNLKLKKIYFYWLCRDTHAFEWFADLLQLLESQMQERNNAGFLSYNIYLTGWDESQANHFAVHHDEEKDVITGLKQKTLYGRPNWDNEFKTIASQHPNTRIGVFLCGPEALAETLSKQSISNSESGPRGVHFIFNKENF
For assay [9], the target named is NADPH oxidase 4 (Homo sapiens) (UniProt Q9NPH5). In words: NOX4-dependent H2O2 signal modulators, primary screen, NOX inhibitor project, cell-based, HEK293-NOX4, tetracycline-induced, Amplex Red fluorescence (AID 1160). Particulars: 45 min, higher = more signal, called active from +8 up or from −8 down.
Sequence of NADPH oxidase 4 (Homo sapiens) (Q9NPH5 whole entry, looked up): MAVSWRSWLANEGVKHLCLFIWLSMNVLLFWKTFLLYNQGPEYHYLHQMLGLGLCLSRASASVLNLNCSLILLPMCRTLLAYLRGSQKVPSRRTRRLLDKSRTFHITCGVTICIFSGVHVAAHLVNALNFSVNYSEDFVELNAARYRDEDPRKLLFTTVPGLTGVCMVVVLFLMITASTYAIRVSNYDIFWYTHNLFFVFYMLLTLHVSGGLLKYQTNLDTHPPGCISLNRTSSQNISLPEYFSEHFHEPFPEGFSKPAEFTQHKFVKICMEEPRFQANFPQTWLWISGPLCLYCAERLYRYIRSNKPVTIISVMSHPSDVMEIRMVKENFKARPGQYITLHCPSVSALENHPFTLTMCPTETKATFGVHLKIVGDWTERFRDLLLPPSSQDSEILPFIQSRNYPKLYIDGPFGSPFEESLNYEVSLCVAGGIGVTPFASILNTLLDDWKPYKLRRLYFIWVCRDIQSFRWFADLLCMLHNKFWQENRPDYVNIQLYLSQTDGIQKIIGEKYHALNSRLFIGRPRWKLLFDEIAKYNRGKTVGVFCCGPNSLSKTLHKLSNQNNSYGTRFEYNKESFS
The target in assay [10] is NADPH oxidase 5 (Homo sapiens) (UniProt Q96PH1). The assay is described as follows: NOX5-dependent H2O2 signal modulators, primary screen, NOX inhibitor project, cell-based, HEK293-NOX5, Amplex Red fluorescence (AID 1161). To be noted: HEK293-NOX5, ionomycin, 45 min, higher = more signal.
Sequence of NADPH oxidase 5 (Homo sapiens) (Q96PH1 whole entry, looked up): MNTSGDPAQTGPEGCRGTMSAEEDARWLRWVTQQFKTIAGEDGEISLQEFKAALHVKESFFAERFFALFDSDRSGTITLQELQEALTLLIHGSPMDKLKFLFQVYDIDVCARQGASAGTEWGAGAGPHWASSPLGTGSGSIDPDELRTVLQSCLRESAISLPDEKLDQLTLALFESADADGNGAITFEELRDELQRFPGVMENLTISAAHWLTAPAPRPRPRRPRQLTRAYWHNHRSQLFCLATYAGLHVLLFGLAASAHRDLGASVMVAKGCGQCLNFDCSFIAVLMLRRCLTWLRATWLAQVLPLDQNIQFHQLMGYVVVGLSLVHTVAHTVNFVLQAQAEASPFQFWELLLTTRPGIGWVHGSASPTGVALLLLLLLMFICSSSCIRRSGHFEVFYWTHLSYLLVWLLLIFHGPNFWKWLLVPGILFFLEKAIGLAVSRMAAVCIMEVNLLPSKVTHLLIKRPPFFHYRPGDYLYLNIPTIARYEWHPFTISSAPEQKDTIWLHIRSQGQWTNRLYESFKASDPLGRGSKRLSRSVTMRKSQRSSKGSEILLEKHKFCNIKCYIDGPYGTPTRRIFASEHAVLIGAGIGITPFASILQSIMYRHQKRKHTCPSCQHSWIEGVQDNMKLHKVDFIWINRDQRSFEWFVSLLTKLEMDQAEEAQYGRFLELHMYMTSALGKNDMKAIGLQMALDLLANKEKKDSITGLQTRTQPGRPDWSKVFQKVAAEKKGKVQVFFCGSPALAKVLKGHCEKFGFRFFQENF

Calls of active or inactive are those of the source.

`CC(C)(C)OC(=O)CC[C@@]1(C(=O)N2CCCCC2)N=C(c2ccc(OCCCO)cc2)O[C@@H]1c1ccccc1N=[N+]=[N-]`: the z-score in assay [1] was 1.71 (inactive); in assay [3], 30.3 (active); in [4], 29.3 (active); in assay [5], 2.26 (inactive); in assay [6], 8.44 (active); in assay [7], -0.0394. Also, the results for the z-score in assay [8], in assay [9] and in assay [10] were -2.98 (inactive), 1.03 (inactive) and -1.47, respectively. Further, the composite z-score in assay [2] worked out at 0.432.

Take `CCCCCCC#C[Si](O[C@H](c1ccccc1)c1cn(Cc2cccc(Cl)c2)nn1)(C(C)C)C(C)C`: the z-score was 1.9 (inactive) in assay [1]; 0.876 (inactive) in assay [3]; 0.886 (inactive) in assay [4]; 0.0206 (inactive) in assay [5]; 0.162 (inactive) in assay [6]; 0.635 in assay [7]. Also, the results for the z-score in [8], in assay [9] and in assay [10] were -0.706 (inactive), -0.705 (inactive) and -0.576, respectively. For the same compound, in assay [2], the composite z-score was -0.142.

Turning to `Cc1cc(C)c(C(O)C2C=CC3C(=O)N(c4ccccc4)C(=O)C3N2Nc2ccc([N+](=O)[O-])cc2)c(C)c1` (stereo not given), the z-score in assay [1] was -0.613 (inactive); in [3] it was 6.15 (inactive); in [4] it was 1.76 (inactive); in assay [5], 0.252 (inactive); in assay [6], 1.13 (inactive); in assay [7] it was -0.62. Further, the z-score in [8] is -0.305 (inactive); in [9] it was -0.661 (inactive); in [10], -1.63. In assay [2], the composite z-score came to 0.703.

Turning to `[N-]=[N+]=NCc1ccccc1C[C@]1(C(=O)NCCN2CCOCC2)N=C(c2ccc(OCCCO)cc2)O[C@H]1c1ccccc1`, the z-score in [1] was 0.158 (inactive); in assay [3], 12.7 (active); in assay [4], 1.83 (inactive); in assay [5], 1.14 (inactive); in assay [6] it was 1.11 (inactive); in assay [7] it was 0.378. In addition, the z-score was -1.77 (inactive) in assay [8], -0.0953 (inactive) in [9] and -1.19 in assay [10]. Besides, in assay [2], the composite z-score worked out at 0.428.

Consider `CCCNC(=O)[C@@]1(Sc2ccc(C)cc2)CC(=O)N(Cc2ccccc2)[C@@H]1c1ccc(CO)cc1I`, for which the z-score was -0.383 (inactive) in assay [1]; 6.23 (inactive) in assay [3]; 0.815 (inactive) in assay [4]; -0.713 (inactive) in [5]; 0.206 (inactive) in [6]; -0.374 in assay [7]. In addition, the z-score was 1.04 (inactive) in assay [8], -1.94 (inactive) in assay [9] and 1.79 in assay [10]. Also, the composite z-score in assay [2] was -0.0573.

With `O=C1N(Cc2ccccc2)c2ccccc2[C@H]2OC(c3ccc(OCCCO)cc3)=N[C@@]12CCS(=O)(=O)c1ccccc1`, the z-score in assay [1] was -0.751 (inactive); in [3] it was 25.3 (active); in assay [4], 11.8 (active); in assay [5], 2.9 (inactive); in [6], 1.85 (inactive); in [7], -0.0791. In addition, the figures for the z-score in [8], in assay [9] and in [10] were -0.596 (inactive), -0.793 (inactive) and -1.21, respectively. Also, the composite z-score in [2] is 0.396.

Take `O=C1C2C=CC(C(O)c3ccccn3)N(Nc3ccccc3)C2C(=O)N1c1ccccc1` (stereo not given): the z-score was -0.803 (inactive) in assay [1]; 1.67 (inactive) in assay [3]; 1.27 (inactive) in assay [4]; -0.167 (inactive) in [5]; 0.974 (inactive) in assay [6]; -0.721 in assay [7]. The results for the z-score in assay [8], in assay [9] and in assay [10] were -1.21 (inactive), -3.92 (inactive) and -2.84, respectively. This compound also displayed a composite z-score in [2] of 0.0437.

As to `C=CCC(OC(C)=O)[C@@H]1[C@@H](N(Cc2cccc3ccccc23)C(=O)Cc2ccc(F)cc2)c2cc(OCCCO)ccc2N1C(=O)Cc1ccc(OC)cc1` (stereo not given in full), the z-score was 1.44 (inactive) in assay [1]; 0.922 (inactive) in assay [3]; -0.262 (inactive) in [4]; -0.0628 (inactive) in assay [5]; -0.545 (inactive) in assay [6]; 1.36 in assay [7]. The z-score was -0.973 (inactive) in [8], 0.113 (inactive) in assay [9] and 0.743 in assay [10]. Moreover, the composite z-score in assay [2] came to 0.0789.

Take `COc1ccc([Si](C)(C)[C@H]2[C@H](CC(=O)N3CCC[C@H]3CO)O[C@@]3(C(=O)N(Cc4ccc(N5C(=O)c6cccc7cccc5c67)cc4)c4ccccc43)[C@@H]2C)cc1`: the z-score in assay [1] was -0.0217 (inactive); in assay [3], 6.9 (inactive); in assay [4], 1.31 (inactive); in assay [5], 1.72 (inactive); in assay [6] it was 0.771 (inactive); in [7] it was 0.298. In addition, the z-score in [8] is 1.86 (inactive); in [9], 1.19 (inactive); in assay [10], 2.62. The composite z-score in [2] was found to be 0.0903.

For the compound `CCOC(=O)C1=CC[C@@H](c2cccc(Br)c2)N(S(=O)(=O)c2ccc(C)cc2)[C@H]1c1ccc([N+](=O)[O-])cc1`, the z-score in [1] was -1.22 (inactive); in assay [3], 1.27 (inactive); in [4], 1.55 (inactive); in [5], -0.0988 (inactive); in assay [6], 1.29 (inactive); in [7] it was -0.68. The z-score in assay [8] was 1.24 (inactive); in [9], 0.77 (inactive); in assay [10], 0.165. For the same compound, the composite z-score in assay [2] amounted to 0.0509.

As for `CC(C)CCC[C@@H](C)[C@H]1CC[C@@]2(C)C3=C(CC[C@]12C)[C@@]1(C)CC[C@H](OC(=O)C(C)(C)C)C(C)(C)C1CC3` (stereo not given in full), the z-score in [1] is 0.836 (inactive); in assay [3], -0.0452 (inactive); in [4], -0.698 (inactive); in [5], -0.647 (inactive); in [6], -1.07 (inactive); in assay [7], 2.9. The z-score is 0.249 (inactive) in [8], 0.4 (inactive) in [9] and 1.29 in [10]. The compound also had a composite z-score in assay [2] of -0.374.

In the case of `O=C1O[C@H](c2ccccc2)[C@H](c2ccccc2)N2[C@H]1[C@@H](C(=O)NC[C@H](O)c1ccccc1)[C@]1(C(=O)Nc3ccccc31)[C@H]2c1ccccc1OCCO`, the z-score is 2.45 (inactive) in [1]; 5.21 (inactive) in [3]; 1.84 (inactive) in [4]; -2.5 (inactive) in assay [5]; -0.343 (inactive) in assay [6]; 2.39 in [7]. Besides, the z-score was 1.23 (inactive) in [8], 0.707 (inactive) in [9] and 0.34 in assay [10]. The composite z-score in [2] amounted to 0.453.

Source of the values: PubChem BioAssay.
